Our source for the median seed-adjusted z-score values is PubChem BioAssay AID1347426 (Functional Genomics Laboratory (NCATS/FGL), 2020).

The whole screen tested about 31,000 sequences, of which about 1,400 (4.5%) were called active. This is one part of a sample in which actives are shown more often than they occur.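 How the source made its calls: active means median seed-adjusted z-score above 1 or below -1; inactive means the rest.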

The nature of the test: Novel Modifiers of Survival Motor Neuron (SMN) Protein: Gene Identification via Genome-wide siRNA Screen.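 Further: luminescence tracks full-length SMN protein made from the SMN2 reporter.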 Conditions: HEK293T SMN2-luciferase reporter, siRNA knockdown, 72 h; actives lie on both sides. The procedure, abridged:
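Genome-wide siRNA screen (10418 genes, 3 siRNAs each, 1 pmol per well) by reverse transfection in HEK293T cells stably carrying an SMN2-luciferase reporter; luminescence after 72 hours, normalized to negative-control siRNA, log10-transformed, MAD-scored.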
(In general: In a reporter assay the amount or activity of a reporter protein is the signal.)
Consider ACAUAACCGUUCUUCGAGATT against GTPBP2, for which the median seed-adjusted z-score is -0.166 (inactive). In the case of GUGUUUAAGGGCUUUUGAATT against CBR3, the median seed-adjusted z-score is 0.057 (inactive). CCAUGAAUUCUUACUUUUATT against VAC14: the median seed-adjusted z-score was 0.0825 (inactive).

In the case of CAAGAUGCUGGAUAAGGAATT against GYS1, the median seed-adjusted z-score is 0.874 (inactive).

Take GGGAUAAGCAGAUAGAAGATT against MYST2: the median seed-adjusted z-score is -1.46 (active). Take CCCUGGUAGUUCCACACCATT against CRHBP: the median seed-adjusted z-score was -0.0443 (inactive). As for GGGCAGAAUUGGAAUGCGATT against CNTNAP4, the figure is -0.414 (inactive); as for GGCCCAAGCUUCAACAGCATT against DNASE2, -1.23 (active); as for CCACAUGACUUAUUAUGCATT against DCN, 0.326 (inactive).

As for GCACCUACUUCAUCUAUAGTT against EDA, the median seed-adjusted z-score was 0.316 (inactive). As for GGCUUGCGCAAGAUCAAUATT against ATRNL1, the figure is -0.142 (inactive); as for CGACUCUGACACCACCAUATT against GOSR2, -1.25 (active); as for GGGAAACGAUAUUCAUACATT against ADAMTS19, -0.39 (inactive).

Take ACGGCUACGUGGUAAAGGATT against RPS6KA1: the median seed-adjusted z-score was 0.194 (inactive). As for GGAGAUGCACAACAUCUUATT against PIP4K2B, the figure is 0.17 (inactive). CCUGAAACCUCAGAACUUATT against PFTK2: the median seed-adjusted z-score is -1.16 (active). Under GGUCUGAAACUCUACUAUATT against SHPRH stands 0.169 (inactive); under CCCUCAAUUUGGUCUGUUUTT against SPINK2, -0.431 (inactive); under CGGUUGUUAUGACAAUGGATT against FN1, -0.312 (inactive).

On to GCCUGAUACAAAAUCAACATT against TRPC5, for which the median seed-adjusted z-score is -1.14 (active). As for CUGCAGCUUUUAUCACAAATT against SLC25A33, the figure is -0.0252 (inactive); as for UGAUCAUUGUCCCUACAGATT against SERPINA3, 0.125 (inactive). Under GGUCACCACCAAAUACGUUTT against B4GALNT2 stands -0.174 (inactive); under GAACUGUCGGCGGAACAUUTT against MFAP3L, 1.03 (active). Regarding GUUUAUUUCGUACACUAAATT against KTI12, the median seed-adjusted z-score is 0.0814 (inactive). On to CAACGGCAACGGAGAGGAUTT against SLC24A6, for which the median seed-adjusted z-score is -0.792 (inactive). UGAUCAACCUCAAGACGGATT against MED16: the median seed-adjusted z-score was -0.6 (inactive).

In the case of CAAAAGUAUUCUUAGGAAATT against SLC25A15, the median seed-adjusted z-score is -0.0116 (inactive). For the sequence GUGUGGUCAUUCAACUUGATT against ZNF324B, the median seed-adjusted z-score is 0.176 (inactive). Under GAAUAAGUGACUAUCCAAATT against SENP2 stands 0 (inactive).

Turning to GGAGGUCUCAAGUUCAACATT against LENG8, the median seed-adjusted z-score is -0.00539 (inactive). On to AAUUCAAGCUAUGAAGAUATT against ACO2, for which the median seed-adjusted z-score is -1.57 (active). Under CGCCUACACUCCUACGUGUTT against ZDHHC24 stands -0.695 (inactive); under GGUCAACUCUCUACUGAUATT against ARHGAP29, -0.0483 (inactive). As to GGCGGAGUAUGGAAAGUUATT against UBE2H, the median seed-adjusted z-score is 0 (inactive). For the sequence GACCCUAAGCAGUAUAAGATT against CHSY3, the median seed-adjusted z-score was -0.113 (inactive). Under GAGUCACAGUUGAAGAUCUTT against GOT2 stands 0.205 (inactive); under GCAAGGGUCUCGGAUUAUATT against TMPRSS12, 0.0961 (inactive). As for “AGUGAACUCCGGUCCUGCATT against RAB11FIP3”, the figure is 0.0361 (inactive).

As to GCCUCACAUUUUCUAAUGATT against RRM2, the median seed-adjusted z-score is -3.84 (active). As for CGGUAUCUAUGACACUGCATT against SLC25A5, the figure is -0.0501 (inactive); as for CUUUUGAACAGAUCGAUGATT against EXO1, 0.547 (inactive). For the sequence CGGUUCCUUUAUUACCAAATT against TNFRSF21, the median seed-adjusted z-score was 0.225 (inactive). With GCAUCGCAAGAGCUGCAAATT against DPYD, the median seed-adjusted z-score was -0.112 (inactive).

Regarding GGACAGAUCUGCAAAGAGATT against CETP, the median seed-adjusted z-score is 0 (inactive). Under CCUAUGAUCCAACACCAUATT against GMPPA stands 0.619 (inactive). As for AGCAGGCUUUGAUCAUUGATT against FKBP6, the median seed-adjusted z-score is -1.12 (active). Under GUUGUUCCUUUGUAUCCAATT against DHX32 stands -0.12 (inactive); under CAAGAUCAAGAGUUCCUGATT against CYP2B6, 0.454 (inactive); under CCAACCACCAGAUCUAUGATT against LBX1, -0.36 (inactive). With GCAUGAUCUAGAUCGAGUATT against UQCRFS1, the median seed-adjusted z-score is -1.28 (active). For CCGACACGCUCUACAAUAATT against BRUNOL6, the median seed-adjusted z-score is -0.542 (inactive). As for CAUUCACUGAGGCGACAGATT against ABCA9, the median seed-adjusted z-score was -0.139 (inactive).

Take CCAAGACUCCAACCAUUUUTT against IKZF4: the median seed-adjusted z-score is -0.426 (inactive). Turning to GAUCAACUGUGGAAAUAUUTT against KISS1R, the median seed-adjusted z-score is -0.299 (inactive).

As to GGCGAAGUGUCCGACAGAATT against ZNF747, the median seed-adjusted z-score is 0.379 (inactive). Under GCACAGAUAUCCUCGUGUATT against ARL11 stands 1 (active); under GGACCCUACCAGAACUACATT against SEMA6D, 0.0624 (inactive); under GGUUAUGUAGUAACGAGUUTT against ALS2, 0 (inactive). CCAUCUCGACUGACAAGAATT against TNNI3K: the median seed-adjusted z-score was -0.178 (inactive). As for GGAUGUUCACAACCGAAUUTT against CTNNB1, the figure is 0.0802 (inactive); as for GCCUUUUACGCAAACAUGUTT against P2RY8, -0.136 (inactive).

As to CGCUUCAAGAGGUUCGGAATT against MLPH, the median seed-adjusted z-score is -1.2 (active). Consider GCAGCUUUAACCAUUAAAATT against LTB4R, for which the median seed-adjusted z-score is 0.498 (inactive). As for GGACGCAGGUUUCUGUUUATT against CHRFAM7A, the median seed-adjusted z-score is 0.115 (inactive). On to GGUUUGCCCUUAUCUUGUATT against RDH10, for which the median seed-adjusted z-score was -0.28 (inactive). Regarding CAGCAAUUCGUGGAGCUCATT against STX4, the median seed-adjusted z-score is 0.759 (inactive).

In the case of CGAUUCCAGCAGUAGCUCATT against AP3B2, the median seed-adjusted z-score is -2.45 (active).

Consider GCCUUAUGAUGGAAGAGAUTT against EYA2, for which the median seed-adjusted z-score was 0.111 (inactive).

Regarding AGAACUUCAUGGACAUAGATT against CNR1, the median seed-adjusted z-score was 0.0359 (inactive). CCUCCGAAUUCUCAACAUATT against CSNK1E: the median seed-adjusted z-score was -0.796 (inactive). For GCAACUCCAGCCUAAUUAATT against ZNF792, the median seed-adjusted z-score was 0 (inactive). As for CAAAAUACAGAGUUUCUUUTT against RILP, the figure is 0.503 (inactive); as for GGAAACCAGUGGAUAUUAATT against F11, -0.0319 (inactive); as for GCGUUGACAGUGAUGCGUATT against SLC4A3, -0.7 (inactive). Under GAACCAGAUGAGACAUUCATT against SPSB1 stands -0.378 (inactive).

GGAUUUGCCUUACCACUAATT against PPP2R5C: the median seed-adjusted z-score was 1.14 (active). As for GGCCCGAGCUGAUUGACUATT against ACTN1, the figure is 0 (inactive); as for GGACCCAAGUCUUGCUGCATT against CARD18, 0.568 (inactive); as for CACUUAUACUAAGCACCAATT against CCNB1, 0.163 (inactive). On to GGCACUAAGUUUGACCGGATT against AQR, for which the median seed-adjusted z-score is -1.56 (active). On to GUACAAUCGUUGACAAUGATT against PPEF1, for which the median seed-adjusted z-score was -0.58 (inactive). Take GCAUGCAGCCUUGAAGAUATT against CRYZL1: the median seed-adjusted z-score was 0.0481 (inactive). As to UCAUGUAUGUGGGAGCCAATT against SNCG, the median seed-adjusted z-score was -0.169 (inactive). Under CCUCCGGAGAGAAAAAUGATT against NXF2 stands -0.0513 (inactive); under GCGGCUAACAGGAUAUGUATT against ACTN2, 0.165 (inactive); under GCUGAUCUAUCACAAACCATT against SERPINA2, 0.285 (inactive). In the case of CCAAUACACUAGCAGUUAATT against TCP1, the median seed-adjusted z-score was -1.02 (active). With GACGUGGAGUUGAUAAAGATT against DSC3, the median seed-adjusted z-score is 0.18 (inactive).

Regarding GCAAAGCUAUUGCAUUGAATT against HSDL2, the median seed-adjusted z-score was -0.0717 (inactive). With CCAAUUCUACAAAAGCAAATT against SRD5A3, the median seed-adjusted z-score is -0.165 (inactive).

In the case of GAAGCUACGUUGACUAUUUTT against HRC, the median seed-adjusted z-score is 1.06 (active). Turning to GCAUAACUUGAAUAGUACATT against AKAP11, the median seed-adjusted z-score was -0.0405 (inactive). On to GCUCAACACUCAUCAAACATT against ZNF774, for which the median seed-adjusted z-score was -0.0834 (inactive). Consider GGACAAGGCUAACAUCCCATT against HMGA1, for which the median seed-adjusted z-score is 0.557 (inactive).

For the sequence CGAAAAACCAUAGACUACATT against WDR33, the median seed-adjusted z-score is 3.27 (active). As for GGUAAACGAGAUCAACUUUTT against DVL3, the median seed-adjusted z-score was -0.57 (inactive). For the sequence GCCUCGCUGUGAUCUGAUUTT against CACNG6, the median seed-adjusted z-score is -0.0499 (inactive). As to GGACUUUGCCUAUGUCUGUTT against TFAP2C, the median seed-adjusted z-score was 1.28 (active). As for ACUCCUCUCUGUUAAUGGATT against LIN7C, the figure is 0.021 (inactive); as for CUACUUCCUUUAUCCCGAUTT against BDH1, -0.0253 (inactive). Under CUCUACCAACAAUCACAAATT against NPTN stands 0.133 (inactive); under GGAGUGACCGGAAACAUCATT against PRKCD, -0.236 (inactive). In the case of CAGGGUCUAUGGUACCGUUTT against UBE3C, the median seed-adjusted z-score was 0.0341 (inactive). For the sequence CCAUCGUUCUGGGAAUUCUTT against CD6, the median seed-adjusted z-score is -0.33 (inactive).

Regarding GCAUAACUGUAGACUACAATT against ADAM32, the median seed-adjusted z-score was 1.75 (active). CAUCAUUUCAGACAAGUUUTT against DDO: the median seed-adjusted z-score was -0.202 (inactive). Turning to GAUUACUGGUGCGAUGUUATT against L3MBTL4, the median seed-adjusted z-score is -0.189 (inactive).
